A short description of test [1]: Cell Viability - LYMP2-010 (AID 981).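 Further: cells exposed to compound for 24 hours at 37 °C; nearly all actives have a fitted effect of over 55% in size.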 Further: potency means the concentration at half of the fitted maximal effect. An outline of the steps: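 Steps: seed 2500 LYMP2-010 cells per well; incubate 5 hr at 37 C; add compound; incubate 24 hr at 37 C; add CellTiter-Glo, wait 30 min at room temperature; read luminescence. Concentration-response fitted to Hill equation for AC50.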
A short description of test [2]: Cell Viability - LYMP2-012 (AID 982).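 Further: cellular ATP by luciferase luminescence where a drop means cytotoxicity; cells exposed to compound for one day before reading; nearly all actives have a fitted effect of over 55% in size.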 Further: potency means the concentration at half of the fitted maximal effect.
Test [3] in a line: Cell Viability - LYMP2-014 (AID 983).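 Further: cells exposed to compound for 24 h at 37 °C; plate controls were DMSO only for no effect and 92 µM tetraoctylammonium bromide for full effect; nearly all actives have a fitted effect of over 50% in size.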 An outline of the steps:
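Cells are plated at 2500/well and left 5 hr at 37 C. Compounds are added across a concentration range and incubated 24 hr at 37 C in complete medium. CellTiter-Glo is added, and luminescence is read after 30 min at room temperature.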

The nature of test [4]: Cell Viability - LYMP2-016 (AID 984).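 Further: cells exposed to compound for 24 hours at 37 °C; nearly all actives have a fitted effect of over 55% in size.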 Further: potency means the concentration at half of the fitted maximal effect. An outline of the steps:
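Acute toxicity in a Coriell human lymphoblastoid line is scored as loss of intracellular ATP over 24 h of treatment in complete medium. CellTiter-Glo signal is fitted across concentrations with the Hill equation to give AC50.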

Test [5] in a line: Cell Viability - LYMP2-018 (AID 985).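 Further: compound exposure lasted 24 hr at 37 °C; nearly all actives have a fitted effect of over 50% in size.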 Further: potency means the concentration at half of the fitted maximal effect. The method in brief: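 Seed 2500 lymphoblastoid cells per well, incubate 5 hr at 37 C, add compound and incubate 24 hr at 37 C, add CellTiter-Glo, wait 30 min at room temperature, then read luminescence.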
A short description of test [6]: Cell Viability - LYMP2-020 (AID 986).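 Further: cells exposed to compound for 24 h at 37 °C; nearly all actives have a fitted effect of over 55% in size.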 Further: potency means the concentration at half of the fitted maximal effect. An outline of the steps:
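Seed 2500 cells per well and incubate 5 hr at 37 C. Add compounds at a concentration series and incubate 24 hr at 37 C. Add CellTiter-Glo, wait 30 min at RT, read luminescence, and fit a Hill curve for AC50.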

Test [7] can be described thus: Cell Viability - LYMP2-022 (AID 987). Further: nearly all actives have a fitted effect of over 55% in size. Further: potency means the concentration at half of the fitted maximal effect. An outline of the steps:
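Cells were seeded at 2500 per well, rested 5 hr at 37 C, and treated with titrated compounds for 24 hr at 37 C. Cellular ATP was then quantified by luciferase luminescence, and AC50 values were derived from Hill-modelled concentration-response curves.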

The nature of test [8]: Cell Viability - LYMP2-024 (AID 988). Further: nearly all actives have a fitted effect of over 60% in size. Further: potency means the concentration at half of the fitted maximal effect. An outline of the steps: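 qHTS cytotoxicity, human lymphoblastoid line, complete medium; 24 h cpd treatment, 37 C; CellTiter-Glo ATP luminescence readout; tetraoctylammonium bromide positive control; AC50 via Hill fit.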
A short description of test [9]: Cell Viability - LYMP1-002 - Assay at 40 hr (AID 994). Further: nearly all actives have a fitted effect of over 60% in size. Further: potency means the concentration at half of the fitted maximal effect. The method in brief:
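Cells are plated at 2500 per well and rested 5 hr at 37 C. Compounds are added and incubated 40 hr at 37 C. CellTiter-Glo reagent is added for 30 min at room temperature before luminescence is read.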

The nature of test [10]: qHTS Assay for Lipid Storage Modulators (AID 1519; calls by dose curve; on activity change, negative = inhibition: on the % scale 0 is the no-effect control and ±100 the full control effect). The following applies: Drosophila S3 cells, BODIPY lipid droplet/cell ratio, laser cytometry, cells loaded with oleic acid; for activity change, negative = inhibition: at 57.5 µM (top of the series). An outline of the steps:
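Cells seeded at 5,000 per well were treated with compounds over a concentration series and loaded with oleic acid (400 uM, as added). Lipid droplet fluorescence (488 nm excitation, 500-530 nm channel) was read by laser-scanning cytometry and normalized to 20 uM Triacsin C.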

Where [11] appears, read: measured here: cell count channel max response.
[12] abbreviates: measured here: lipid channel max response.

Records with an inconclusive call do not appear. Active and inactive are the calls of the source. Unless noted, the call rests on the fitted dose curve; in most records, active means well fitted cell-killing curve with a large enough effect; inconclusive means small, poorly fitted or top-dose-only effect; inactive means flat fitted curve, though single readings scatter.

Results on 26 compounds are retold here after PubChem BioAssay (NCATS).

As to `OB(O)O`, the Potency entry in [1], in [2], in test [3], in test [4], in test [5] and in test [6] was “inactive” throughout. For the same compound, the Potency entry in test [7], in test [8] and in [9] was “inactive” throughout.

On to `Oc1cccc(O)c1O`, for which the Potency result in test [2], in test [3], in test [4], in [5], in [6] and in [9] was “inactive” in each case.

As to `CC1=CC(=O)NS(=O)(=O)O1`, the Potency result in test [1], in test [2], in test [3], in test [4], in test [5] and in test [6] was “inactive” each time. Also, the Potency result in test [7], in test [8] and in test [9] was “inactive” each time.

Consider `Nc1nccs1`, for which the Potency result in test [1], in test [2], in test [3], in test [4], in test [5] and in [6] was “inactive” throughout. Also, the Potency result in [7], in test [8] and in test [9] was “inactive” each time. Moreover, the activity change, negative = inhibition in test [10] was 6.96% (inactive). Moreover, the figures for the max response in test [10] (setting [11]) and in [10] (setting [12]) were -1.03% and 14.6%, respectively.

On to `[O-][N+](=Nc1ccccc1)c1ccccc1`, for which the Potency entry in test [1], in test [2], in test [3], in test [4], in test [5] and in [6] was “inactive” in each case. The Potency result in test [7], in [8] and in test [9] was “inactive” in each case.

Turning to `CC[C@H]1OC(=O)[C@H](C)[C@@H](O[C@H]2C[C@@](C)(OC)[C@@H](O)[C@H](C)O2)[C@H](C)[C@@H](O[C@@H]2O[C@H](C)C[C@H](N(C)C)[C@H]2O)[C@](C)(O)C[C@@H](C)CN(C)[C@H](C)[C@@H](O)[C@]1(C)O`, the Potency result in test [1], in test [2], in [3], in [4], in [5] and in [6] was “inactive” throughout. Further, the Potency entry in [7], in [8] and in test [9] was “inactive” in each case.

As for `C[C@H](CCC(=O)O)[C@H]1CC[C@H]2[C@@H]3CC[C@@H]4C[C@H](O)CC[C@]4(C)[C@H]3C[C@H](O)[C@]12C`, the Potency entry in test [1], in [4], in test [5], in test [6], in [7] and in test [8] was “inactive” in each case. Besides, the Potency result in test [9] was “inactive”.

Consider `Nc1ncnc2c1ncn2[C@H]1CC[C@@H](CO)O1`, for which the Potency entry in test [1], in test [2], in test [3], in [4], in test [5] and in [6] was “inactive” in each case. Further, the Potency entry in test [7], in test [8] and in test [9] was “inactive” throughout. For the same compound, the activity change, negative = inhibition in test [10] is 1.8% (inactive). For the same compound, the results for the max response in test [10] (setting [11]) and in test [10] (setting [12]) were 3.29% and 6.18%, respectively.

As to `CC/C=C\C/C=C\C/C=C\CCCCCCCC(=O)O`, the results for the Potency in test [1], in test [7] and in test [8] were 39.8 µM (active), 50.1 µM (active) and 39.8 µM (active), respectively. The Potency entry in test [9] was “inactive”.

Regarding `CC(C)(C)CC(C)(C)c1ccc(OCCO)cc1`, the Potency result in test [1], in test [2], in test [3], in [4], in test [5] and in [6] was “inactive” throughout. Also, the Potency result in test [7], in test [8] and in test [9] was “inactive” each time.

`ClC(Cl)Cl`: the Potency result in [1], in [2], in [3], in [4], in [5] and in test [6] was “inactive” throughout. The Potency result in [7], in [8] and in test [9] was “inactive” each time.

Turning to `CO/N=C(/C(=O)N[C@@H]1C(=O)N2C(C(=O)O)=C(COC(N)=O)CS[C@H]12)c1ccco1`, the Potency entry in test [1], in test [2], in test [3], in test [4], in [5] and in test [6] was “inactive” each time. Also, the Potency entry in test [7], in test [8] and in test [9] was “inactive” in each case.

As for `CO`, the Potency entry in test [1], in test [2], in [3], in test [4], in test [5] and in test [6] was “inactive” each time. The Potency result in test [7], in [8] and in test [9] was “inactive” each time.

As for `c1ccc2ccccc2c1`, the Potency entry in [1], in test [2], in [3], in [4], in test [5] and in [6] was “inactive” in each case. Also, the Potency result in [7], in test [8] and in test [9] was “inactive” each time.

As for `O=c1n(CC2CO2)c(=O)n(CC2CO2)c(=O)n1CC1CO1` (stereo not given), the Potency was 25.1 µM (active) in test [1]; 25.1 µM (active) in test [2]; 31.6 µM (active) in test [4]; 15.8 µM (active) in test [5]; 25.1 µM (active) in test [6]; 31.6 µM (active) in [7]. Besides, the values for the Potency in test [8] and in [9] were 39.8 µM (active) and 7.94 µM (active), respectively.

Turning to `C[C@H]1O[C@@H](O[C@H]2[C@@H](O)C[C@H](O[C@H]3[C@@H](O)C[C@H](O[C@H]4CC[C@@]5(C)[C@H](CC[C@@H]6[C@@H]5C[C@@H](O)[C@]5(C)[C@@H](C7=CC(=O)OC7)CC[C@]65O)C4)O[C@@H]3C)O[C@@H]2C)C[C@H](O)[C@@H]1O`, the Potency is 0.251 µM (active) in [1]; 0.158 µM (active) in [5]; 0.251 µM (active) in [7]; 0.158 µM (active) in test [8]; 0.158 µM (active) in [9].

As for `CC1=CCC2CC1C2(C)C` (stereo not given), the Potency result in test [1], in test [2], in test [3], in test [4], in [5] and in [6] was “inactive” throughout. Further, the Potency result in [7], in test [8] and in [9] was “inactive” each time.

Turning to `OCc1ccccc1`, the Potency entry in test [1], in test [2], in test [3], in [4], in test [5] and in [6] was “inactive” each time. The Potency entry in test [7], in test [8] and in test [9] was “inactive” in each case.

For `COC(=O)c1ccccc1O`, the Potency entry in [1], in test [2], in test [3], in test [4], in test [5] and in test [6] was “inactive” each time. Further, the Potency result in test [7], in test [8] and in test [9] was “inactive” in each case.

Turning to `CC(C)O`, the Potency result in test [1], in test [2], in [3], in test [4], in test [5] and in [6] was “inactive” throughout. Also, the Potency result in test [7], in test [8] and in [9] was “inactive” each time.

With `CCOC(C)OCC`, the Potency entry in [1], in test [2], in [3], in test [4], in [5] and in [6] was “inactive” each time. Further, the Potency result in test [7], in [8] and in [9] was “inactive” throughout.

For `C/C=C/C=C/C(=O)O`, the Potency entry in test [1], in test [2], in test [3], in [4], in [5] and in [6] was “inactive” in each case. Besides, the Potency result in test [7], in test [8] and in test [9] was “inactive” each time.

On to `C[C@H](CCC(=O)O)[C@H]1CC[C@H]2[C@@H]3[C@H](O)C[C@@H]4C[C@H](O)CC[C@]4(C)[C@H]3C[C@H](O)[C@]12C`, for which the Potency entry in [1], in test [2], in test [3], in test [4], in test [5] and in [6] was “inactive” each time. The Potency result in test [7], in test [8] and in test [9] was “inactive” in each case.

With `Cc1ncc[nH]1`, the Potency entry in test [1], in test [2], in [3], in test [4], in test [5] and in test [6] was “inactive” each time. Further, the Potency result in test [7], in [8] and in test [9] was “inactive” each time.

With `OCC(O)CO`, the Potency result in [1], in test [2], in [3], in test [4], in [5] and in [6] was “inactive” throughout. The Potency entry in test [7], in test [8] and in test [9] was “inactive” in each case.

Consider `NCCN`, for which the Potency result in test [1], in test [2], in test [3], in test [4], in [5] and in [6] was “inactive” in each case. Further, the Potency entry in test [7], in test [8] and in test [9] was “inactive” each time.
